Reference: PubChem BioAssay AID1159580 (chemical genetic matrix, 2015)
Out of some 5,500 compounds screened, about 2,000 (36%) were called active. Inconclusive results (about 18%) are left out. No stated cut-off is given here; in the data, active means normalized growth mostly below about 0.91 (no sharp cut-off); inconclusive means no clear call, values can overlap the other calls; inactive means mostly above about 0.92. Some of the results follow.

Test: chemical genetic growth profiling, strain panel (AID 1159580);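 further: tested at 20 µM; growth read once vehicle control cultures reached saturation at 30 °C; 1 = growth at the plate median or of vehicle wells; lower values mean less growth of the strain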
Conditions: growth OD

Measured: normalized growth

CCCC(C)C1(CC)C(=O)NC(=O)NC1=O (configuration not stated)
inactive: S. cerevisiae deletion strains, locus YJR075W, strain HOC1, active compounds read low 1.04 | S. cerevisiae deletion strains, locus YKL009W, strain mrt4, active compounds read low 1.03 | S. cerevisiae deletion strains, locus YKL068W, active compounds read low 1.01 | S. cerevisiae deletion strains, locus YKL085W, strain MDH1 (second series), active compounds read low 1.02 | S. cerevisiae deletion strains, locus YKL085W, strain MDH1, active compounds read low 1.02 | S. cerevisiae deletion strains, locus YKL160W, strain elf1, active compounds read low 1 | S. cerevisiae deletion strains, locus YKL190W, strain CNB1, active compounds read low 1.02 | S. cerevisiae deletion strains, locus YKR001C, strain vps1, active compounds read low 1.03 | S. cerevisiae deletion strains, locus YKR026C, strain gcn3, active compounds read low 0.998 | S. cerevisiae deletion strains, locus YKR091W, strain srl3, active compounds read low 1 | S. cerevisiae deletion strains, locus YLL001W, strain dnm1, active compounds read low 0.994 | S. cerevisiae deletion strains, locus YLL026W, active compounds read low 1 | S. cerevisiae deletion strains, locus YLL041C, strain sdh2, active compounds read low 1 | S. cerevisiae deletion strains, locus YLR027C, strain aat2, active compounds read low 0.998 | S. cerevisiae deletion strains, locus YLR039C, strain RIC1, active compounds read low 1.1 | S. cerevisiae deletion strains, locus YLR058C, strain SHM2, active compounds read low 1.01 | S. cerevisiae deletion strains, locus YLR102C, strain apc9, active compounds read low 1.02 | S. cerevisiae deletion strains, locus YLR113W, strain HOG1, active compounds read low 0.985 | S. cerevisiae deletion strains, locus YLR221C, strain rsa3, active compounds read low 1 | S. cerevisiae deletion strains, locus YLR258W, strain gsy2, active compounds read low 1 | S. cerevisiae deletion strains, locus YLR262C, strain YPT6 (second series), active compounds read low 1.02 | S. cerevisiae deletion strains, locus YLR262C, strain YPT6, active compounds read low 1.11 | S. cerevisiae deletion strains, locus YLR268W, strain sec22, active compounds read low 1.01 | S. cerevisiae deletion strains, locus YLR320W, strain mms22, active compounds read low 1.01 | S. cerevisiae deletion strains, locus YLR330W, strain CHS5, active compounds read low 1.01 | S. cerevisiae deletion strains, locus YLR342W, strain FKS1 (second series), active compounds read low 1.04 | S. cerevisiae deletion strains, locus YLR342W, strain FKS1, active compounds read low 1 | S. cerevisiae deletion strains, locus YLR357W, strain rsc2, active compounds read low 0.984 | S. cerevisiae deletion strains, locus YLR370C, strain arc18, active compounds read low 1 | S. cerevisiae deletion strains, locus YLR371W, strain rom2, active compounds read low 1.02 | S. cerevisiae deletion strains, locus YLR384C, strain iki3, active compounds read low 0.996 | S. cerevisiae deletion strains, locus YLR418C, strain cdc73, active compounds read low 1.05 | S. cerevisiae deletion strains, locus YML016C, strain PPZ1, active compounds read low 1.01 | S. cerevisiae deletion strains, locus YML032C, strain rad52, active compounds read low 1.02 | S. cerevisiae deletion strains, locus YML120C, strain ndi1, active compounds read low 1.02 | S. cerevisiae deletion strains, locus YML124C, strain tub3, active compounds read low 1.02 | S. cerevisiae deletion strains, locus YMR058W, strain fet3, active compounds read low 1.01 | S. cerevisiae deletion strains, locus YMR078C, strain ctf18, active compounds read low 1.02 | S. cerevisiae deletion strains, locus YMR125W, strain sto1, active compounds read low 0.996 | S. cerevisiae deletion strains, locus YMR129W, active compounds read low 0.997 | S. cerevisiae deletion strains, locus YMR205C, strain PFK2, active compounds read low 0.992 | S. cerevisiae deletion strains, locus YMR223W, strain ubp8, active compounds read low 1.04 | S. cerevisiae deletion strains, locus YMR231W, strain pep5, active compounds read low 1 | S. cerevisiae deletion strains, locus YMR263W, strain SAP30, active compounds read low 1.02 | S. cerevisiae deletion strains, locus YMR307W, strain GAS1, active compounds read low 1.12 | S. cerevisiae deletion strains, locus YNL067W, strain RPL9B, active compounds read low 1.01 | S. cerevisiae deletion strains, locus YNL071W, strain lat1, active compounds read low 1.01 | S. cerevisiae deletion strains, locus YNL128W, strain TEP1, active compounds read low 1.02 | S. cerevisiae deletion strains, locus YNL153C, strain GIM3, active compounds read low 1 | S. cerevisiae deletion strains, locus YNL183C, strain NPR1, active compounds read low 0.922 | S. cerevisiae deletion strains, locus YNL209W, strain ssb2, active compounds read low 1 | S. cerevisiae deletion strains, locus YNL233W, strain BNI4, active compounds read low 1.01 | S. cerevisiae deletion strains, locus YNL248C, strain rpa49, active compounds read low 1 | S. cerevisiae deletion strains, locus YNL250W, strain rad50, active compounds read low 1.02 | S. cerevisiae deletion strains, locus YNL271C, strain bni1, active compounds read low 1.03 | S. cerevisiae deletion strains, locus YNL298W, strain CLA4, active compounds read low 1.03 | S. cerevisiae deletion strains, locus YNL307C, strain MCK1, active compounds read low 1.03 | S. cerevisiae deletion strains, locus YNL322C, strain KRE1 (second series), active compounds read low 0.997 | S. cerevisiae deletion strains, locus YNL322C, strain KRE1, active compounds read low 1.01 | S. cerevisiae deletion strains, locus YNR049C, strain mso1, active compounds read low 0.998 | S. cerevisiae deletion strains, locus YNR052C, strain pop2, active compounds read low 1.02 | S. cerevisiae deletion strains, locus YOL006C, strain TOP1, active compounds read low 1.07 | S. cerevisiae deletion strains, locus YOL012C, strain htz1 1.23 | S. cerevisiae deletion strains, locus YOL147C, strain pex11, active compounds read low 1 | S. cerevisiae deletion strains, locus YOR001W, strain rrp6, active compounds read low 0.999 | S. cerevisiae deletion strains, locus YOR061W, strain CKA2, active compounds read low 1.02 | S. cerevisiae deletion strains, locus YOR069W, strain VPS5, active compounds read low 1.01 | S. cerevisiae deletion strains, locus YOR070C, strain gyp1, active compounds read low 1 | S. cerevisiae deletion strains, locus YOR080W, strain dia2, active compounds read low 0.998 | S. cerevisiae deletion strains, locus YOR083W, strain WHI5, active compounds read low 1.01 | S. cerevisiae deletion strains, locus YOR106W, strain vam3, active compounds read low 1.02 | S. cerevisiae deletion strains, locus YOR136W, strain idh2, active compounds read low 1.02 | S. cerevisiae deletion strains, locus YOR144C, strain elg1, active compounds read low 1.01 | S. cerevisiae deletion strains, locus YOR184W, strain ser1, active compounds read low 1.06 | S. cerevisiae deletion strains, locus YOR231W, strain MKK1, active compounds read low 0.996 | S. cerevisiae deletion strains, locus YOR265W, strain rbl2, active compounds read low 1 | S. cerevisiae deletion strains, locus YOR270C, strain vph1, active compounds read low 1.01 | S. cerevisiae deletion strains, locus YOR290C, strain snf2, active compounds read low 1.02 | S. cerevisiae deletion strains, locus YOR316C, strain cot1, active compounds read low 1.03 | S. cerevisiae deletion strains, locus YPL051W, strain arl3, active compounds read low 1.01 | S. cerevisiae deletion strains, locus YPL055C, strain LGE1, active compounds read low 1.04 | S. cerevisiae deletion strains, locus YPL078C, strain atp4, active compounds read low 0.999 | S. cerevisiae deletion strains, locus YPL106C, strain sse1, active compounds read low 0.996 | S. cerevisiae deletion strains, locus YPL240C, strain hsp82, active compounds read low 1.02 | S. cerevisiae deletion strains, locus YPL241C, strain CIN2, active compounds read low 1.01 | S. cerevisiae deletion strains, locus YPL256C, strain CLN2, active compounds read low 0.981 | S. cerevisiae deletion strains, locus YPR119W, strain clb2, active compounds read low 1.01 | S. cerevisiae deletion strains, locus YPR141C, strain kar3, active compounds read low 1.02 | S. cerevisiae deletion strains, locus YPR163C, strain tif3, active compounds read low 1.01 | S. cerevisiae deletion strains, locus YPR167C, strain met16, active compounds read low 1.02 | S. cerevisiae deletion strains, strain wtn01, active compounds read low 1.02 | S. cerevisiae strains, strain wild type, active compounds read low 1.01
